Measured values published in PubChem BioAssay (EPA / NIEHS).
Values joined by “and” are separate entries in the source; they are usually repeats but may differ in a detail not shown here. Identical values can stand only once. Inconclusive results are not listed. Some structures have more than one record in an assay (separate samples or runs), and their calls can disagree. Active and inactive are the calls of the source. The calls were made as follows, unless noted: active = hit-call score of the fitted dose curve at least 0.9, where 1 is the maximum; inactive = score below 0.9.

Experiments:
[1] = read-out: Interleukin-8 (IL8), CXCL8 (gene 3576); assay: BSK_3C_IL8: BioMAP Diversity Plus: 3C Assay for Interleukin-8 (IL8) Biomarker Activity (AID 2283020); conditions: primary human endothelial cells (HUVEC); actives raise or lower the signal
How it was run: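 Human vascular endothelial cells (umbilical vein) in the 3C system; IL-8 level detected by ELISA at 24 h post-dose, with DMSO as baseline.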

[2] = read-out: Monokine induced gamma interferon (MIG), CXCL9 (gene 4283); assay: BSK_3C_MIG: BioMAP Diversity Plus: 3C Assay for Monokine induced gamma interferon (MIG) Biomarker Activity (AID 2283021); conditions: primary human endothelial cells (HUVEC); actives raise or lower the signal
How it was run: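 After 24 h of treatment, human umbilical vein endothelial cultures (3C system) had their MIG biomarker level determined by ELISA, with DMSO serving as negative control.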

[3] = BSK_3C_SRB: Viability Assessment in the BioMAP Diversity Plus: 3C Assay (AID 2283023); conditions: primary human endothelial cells (HUVEC);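 also: fitted both ways against DMSO so a hit may be signal rise or drop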
How it was run: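 Human umbilical vein endothelial cells in the 3C system, treated 24 h. Total protein measured by 0.1% sulforhodamine B staining after 10% TCA fixation, read at 560 nm; bidirectional fit versus DMSO.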

[4] = read-out: Matrix Metallopeptidase 1 (MMP1), MMP1 (gene 4312); assay: BSK_BE3C_MMP1: BioMAP Diversity Plus: BE3C Assay for Matrix Metallopeptidase 1 (MMP1) Biomarker Activity (AID 2283024); conditions: primary human bronchial epithelial cells; actives raise or lower the signal
How it was run: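 Dose cells, wait 24 h, run MMP1 ELISA; cells are human bronchial epithelial primaries. Both increases and decreases relative to DMSO counted.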

[5] = read-out: Pselectin, SELP (gene 6403); assay: BSK_4H_Pselectin: BioMAP Diversity Plus: 4H Assay for Pselectin Biomarker Activity (AID 2283026); conditions: primary human endothelial cells (HUVEC); actives raise or lower the signal
How it was run: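 Human vascular endothelium from umbilical vein; P-selectin measured by ELISA at 24 h post-dose, with cytotoxicity checked by sulforhodamine B total-protein staining in parallel cultures (0.1% SRB after 10% TCA fixation, read at 560 nm).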

[6] = BSK_4H_SRB: Viability Assessment in the BioMAP Diversity Plus: 4H Assay (AID 2283027); conditions: primary human endothelial cells (HUVEC);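 also: cells exposed to compound for 24 h before staining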;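 as to AC50: curves fitted both ways versus DMSO so AC50 may be loss or gain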
How it was run: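 Human umbilical vein endothelial cells, 24 h after chemical dosing; total protein measured by 0.1% sulforhodamine B staining after 10% TCA fixation, read at 560 nm. Bidirectional fitting against DMSO.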

[7] = BSK_BE3C_SRB: Viability Assessment in the BioMAP Diversity Plus: BE3C Assay (AID 2283028); conditions: primary human bronchial epithelial cells;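 as to AC50: fitted both ways so AC50 may mark signal gain or loss versus DMSO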
How it was run: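 Human bronchial epithelial primary cells in confluent culture, 24 h after chemical dosing; total protein by 0.1% SRB staining after 10% TCA fixation, read at 560 nm. Bidirectional fitting versus DMSO baseline.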

[8] = read-out: Thrombomodulin, THBD (gene 7056); assay: BSK_3C_Thrombomodulin: BioMAP Diversity Plus: 3C Assay for Thrombomodulin Biomarker Activity (AID 2283029); conditions: primary human endothelial cells (HUVEC); actives raise or lower the signal
How it was run: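 Thrombomodulin ELISA, human primary HUVEC, 24 h post-dose; data fitted in both directions relative to DMSO.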

[9] = read-out: Vascular endothelial growth factor receptor 2 (Homo sapiens) (UniProt P35968); assay: BSK_4H_VEGFRII: BioMAP Diversity Plus: 4H Assay for Vascular endothelial growth factor receptor 2 (VEGFR2) Biomarker Activity (AID 2283031); conditions: primary human endothelial cells (HUVEC); actives raise or lower the signal
How it was run: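 Primary human umbilical vein endothelial cells (4H system), 24 h exposure; cell-surface VEGFR2 measured by ELISA. Bidirectional fitting versus DMSO; cytotoxicity checked in parallel by SRB total-protein staining.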

[10] = read-out: Human Leukocyte Antigen - DR isotype (HLADR), HLA-DRA (gene 3122); assay: BSK_BE3C_HLADR: BioMAP Diversity Plus: BE3C Assay for Human Leukocyte Antigen - DR isotype (HLADR) Biomarker Activity (AID 2283032); conditions: primary human bronchial epithelial cells; actives raise or lower the signal
How it was run: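 Signal came from an ELISA for HLA-DR in human bronchial epithelial primary cells harvested 24 h after treatment; gain- and loss-of-signal fitting used DMSO controls as reference.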

[11] = read-out: Vascular cell adhesion molecule 1 (VCAM1), VCAM1 (gene 7412); assay: BSK_4H_VCAM1: BioMAP Diversity Plus: 4H Assay for Vascular cell adhesion molecule 1 (VCAM1) Biomarker Activity (AID 2283033); conditions: primary human endothelial cells (HUVEC); actives raise or lower the signal;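 also: cell-surface VCAM-1 protein measured by ELISA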
How it was run: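 Endpoint derived from bidirectional fitting against DMSO controls of VCAM-1 ELISA signal in umbilical vein endothelial cells sampled at 24 h following treatment.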

[12] = read-out: Interferon-gamma inducible Protein 10 (IP10), CXCL10 (gene 3627); assay: BSK_BE3C_IP10: BioMAP Diversity Plus: BE3C Assay for Interferon-gamma inducible Protein 10 (IP10) Biomarker Activity (AID 2283034); conditions: primary human bronchial epithelial cells; actives raise or lower the signal
How it was run: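 Using primary human bronchial epithelial cultures, the assay captures IP-10 by ELISA one day (24 h) after exposure. Parallel SRB staining of total protein flags overt cytotoxicity. Fits run bidirectionally relative to DMSO.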

[13] = read-out: Plasminogen activator inhibitor-1 (PAI1), SERPINE1 (gene 5054); assay: BSK_BE3C_PAI1: BioMAP Diversity Plus: BE3C Assay for Plasminogen activator inhibitor-1 (PAI1) Biomarker Activity (AID 2283037); conditions: primary human bronchial epithelial cells; actives raise or lower the signal
How it was run: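 PAI-1 biomarker levels in treated human bronchial epithelial cells are determined by ELISA at 24 h. Both increases and decreases relative to DMSO are fitted.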

[14] = read-out: urokinase plasminogen activator (uPA), PLAU (gene 5328); assay: BSK_BE3C_uPA: BioMAP Diversity Plus: BE3C Assay for urokinase plasminogen activator (uPA) Biomarker Activity (AID 2283038); conditions: primary human bronchial epithelial cells; actives raise or lower the signal
How it was run: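 Primary human bronchial epithelial cells, uPA measured by ELISA 24 h after dosing. Bidirectional change relative to DMSO; cytotoxicity checked in parallel cultures by sulforhodamine B total-protein staining.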

[15] = read-out: Urokinase-type plasminogen activator receptor (uPAR), PLAUR (gene 5329); assay: BSK_BE3C_uPAR: BioMAP Diversity Plus: BE3C Assay for Urokinase-type plasminogen activator receptor (uPAR) Biomarker Activity (AID 2283039); conditions: primary human bronchial epithelial cells; actives raise or lower the signal
How it was run: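 A uPAR ELISA serves as the readout, taken 24 h after treating primary human bronchial epithelial cells. Responses in either direction are fitted against DMSO, which defines baseline activity.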

[16] = read-out: Interleukin-6 (IL6), IL6 (gene 3569); assay: BSK_CASM3C_IL6: BioMAP Diversity Plus: CASM3C Assay for Interleukin-6 (IL6) Biomarker Activity for (AID 2283040); conditions: primary human coronary artery smooth muscle cells; actives raise or lower the signal
[17] = BSK_3C_Vis: BioMAP Diversity Plus: 3C Assay for Morphology Visualization (AID 2283025); conditions: primary human endothelial cells (HUVEC);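 also: fitted both ways so gain or loss versus DMSO counts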
How it was run: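 Endothelial cells from human umbilical vein were treated with test chemicals for 24 h and inspected by light microscopy for changes in cell conformation.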

[18] = read-out: Urokinase-type plasminogen activator receptor (uPAR), PLAUR (gene 5329); assay: BSK_4H_uPAR: BioMAP Diversity Plus: 4H Assay for Urokinase-type plasminogen activator receptor (uPAR) Biomarker Activity (AID 2283030); conditions: primary human endothelial cells (HUVEC); actives raise or lower the signal
How it was run: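 Human umbilical vein endothelial cells in the 4H system, 24 h after chemical dosing. Cell-surface uPAR measured by ELISA, fitted in both directions versus DMSO; cytotoxicity checked by SRB total protein in parallel cultures.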

[19] = read-out: Monokine induced gamma interferon (MIG), CXCL9 (gene 4283); assay: BSK_BE3C_MIG: BioMAP Diversity Plus: BE3C Assay for Monokine induced gamma interferon (MIG) Biomarker Activity (AID 2283035); conditions: primary human bronchial epithelial cells; actives raise or lower the signal;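 also: MIG protein measured by ELISA in BE3C cultures after 24 h of dosing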
How it was run: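 Primary human bronchial epithelial cells treated for 24 h; MIG levels measured by ELISA, fitted bidirectionally versus DMSO. Parallel SRB total-protein staining assessed cytotoxicity.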

[20] = molecular target: human Vitamin D Receptor (VDR), VDR (gene 7421) (UniProt P11473); assay: ATG_VDR_TRANS: Attagene TRANS-FACTORIAL HepG2 Assay for human Vitamin D Receptor (VDR) (AID 2283022; active = hit-call score of the fitted dose curve at least 0.9, where 1 is the maximum)
How it was run: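 HepG2 cells were transiently transfected with GAL4-UAS reporter units and a chimeric VDR-Gal4 construct, then dosed for 24 hours. Reporter mRNA was quantified by RT-PCR, fluorescent labeling, HpaI digestion and capillary electrophoresis; gain of signal analysed vs DMSO.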

Measured: AC50

Sequence of human Vitamin D Receptor (VDR), VDR (gene 7421) (P11473 whole entry, looked up, the tested form may be a part): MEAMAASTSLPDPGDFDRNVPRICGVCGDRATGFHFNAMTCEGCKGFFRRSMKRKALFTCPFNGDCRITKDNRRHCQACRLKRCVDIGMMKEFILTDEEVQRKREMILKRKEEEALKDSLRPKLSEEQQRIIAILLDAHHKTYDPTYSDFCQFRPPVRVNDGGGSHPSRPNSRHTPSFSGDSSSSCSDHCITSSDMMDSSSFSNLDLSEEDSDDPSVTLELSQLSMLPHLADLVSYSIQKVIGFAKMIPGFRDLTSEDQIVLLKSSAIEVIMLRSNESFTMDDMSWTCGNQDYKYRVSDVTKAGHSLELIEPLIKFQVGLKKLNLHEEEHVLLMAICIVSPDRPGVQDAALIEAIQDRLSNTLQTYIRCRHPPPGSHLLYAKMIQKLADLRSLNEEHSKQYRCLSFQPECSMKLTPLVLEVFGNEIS

O=S(=O)(Cl)C(F)(F)C(F)(F)C(F)(F)C(F)(F)C(F)(F)C(F)(F)C(F)(F)C(F)(F)F
active: [1] 30 µM and 35.3 µM | [3] 49.3 µM and 55.6 µM | [4] 7.12 µM and 7.23 µM | [6] 45.9 µM | [7] 43.9 µM and 30.7 µM | [8] 30 µM and 44.8 µM | [10] 44.8 µM and 46.8 µM | [12] 40.2 µM and 37 µM | [13] 45.8 µM and 47.4 µM | [14] 55.2 µM | [15] 51.7 µM and 51.6 µM
inactive: [2] | [5] | [6] | [9] | [11] | [14] | [16]

Cc1cnccn1
not listed: [9] | [11] | [20]
inactive: all other assays above

O=C(O)C(F)(F)C(F)(F)C(F)(F)OC(F)(C(F)(F)F)C(F)(F)F
inactive: [1] | [2] | [20] | [3] | [4] | [5] | [6] | [7] | [8] | [10] | [12] | [13] | [14] | [15] | [16]
active: [4] 37 µM

OCC(F)(F)C(F)(F)C(F)(F)C(F)(F)C(F)(F)C(F)(F)C(F)(F)C(F)(F)CO
inactive: [1] | [20] | [3] | [4] | [5] | [6] | [7] | [18] | [14] | [16]
active: [3] 24.6 µM | [4] 8.5 µM | [5] 9.58 µM | [6] 36.5 µM | [10] 30 µM and 31.7 µM | [12] 38 µM and 30.8 µM | [13] 37.4 µM and 30 µM | [15] 43.7 µM and 40.9 µM

O=C(O)C(F)(F)C(F)(F)C(F)(F)OC(F)(F)F
inactive: [1] | [20] | [3] | [4] | [5] | [6] | [7] | [18] | [9] | [10] | [12] | [13] | [14] | [15] | [16]
active: [4] 37.3 µM

CCN(CCO)S(=O)(=O)C(F)(F)C(F)(F)C(F)(F)C(F)(F)C(F)(F)C(F)(F)C(F)(F)C(F)(F)F
active: [1] 13.7 µM | [3] 27.6 µM and 17.8 µM | [4] 4.15 µM | [5] 19.1 µM | [6] 45.8 µM and 40.1 µM | [7] 44.5 µM and 37.2 µM | [10] 43.7 µM and 27.7 µM | [12] 35 µM and 14.4 µM | [13] 30 µM and 15.4 µM | [14] 47.8 µM | [15] 46.4 µM and 36.9 µM
inactive: [1] | [2] | [20] | [4] | [5] | [9] | [14] | [16]

OC(O)C(F)(F)C(F)(F)F
not listed: [9] | [17] | [18]
inactive: all other assays above

O=C(Cl)C(F)(F)C(F)(F)C(F)(F)C(F)(F)C(F)(F)C(F)(F)C(F)(F)F
active: [4] 6 µM and 24 µM | [12] 19.8 µM
inactive: [1] | [2] | [20] | [3] | [4] | [5] | [6] | [7] | [8] | [10] | [12] | [13] | [14] | [15] | [16]

O=C(O)C(F)(F)C(F)(F)C(F)(F)C(F)(F)C(F)(F)C(F)(F)C(F)F
active: [1] 30 µM | [4] 12 µM
inactive: [1] | [2] | [20] | [3] | [4] | [5] | [6] | [7] | [18] | [9] | [10] | [12] | [19] | [13] | [14] | [15] | [16]

Nc1cc([N+](=O)[O-])cc(Cl)c1O
active: [12] 3.97 µM
not listed: [8] | [9] | [11] | [18] | [19] | [20]
inactive: all other assays above

FC(F)(F)C(F)(F)C(F)(F)CC1CO1 (centres undefined)
active: [4] 26.3 µM
inactive: [1] | [20] | [3] | [4] | [5] | [6] | [7] | [18] | [10] | [11] | [12] | [13] | [14] | [15] | [16]

OCC(O)CC(F)(F)C(F)(F)C(F)(F)C(F)(F)F (centres undefined)
not listed: [9] | [11] | [17] | [19]
inactive: all other assays above

COC(F)(C(F)F)C(F)(F)F (centres undefined)
not listed: [9] | [17] | [18] | [19]
inactive: all other assays above
